The results in this text go back to PubChem BioAssay.

Active and inactive are the calls of the source.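 The calls were made as follows: active = visually confirmed hit in the image check and inhibition above 20%; inconclusive = visually confirmed hit but inhibition not above 20%; inactive = no visual hit in the image check.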

The nature of one experiment: endothelial E-selectin expression blockers – imaging, HUVEC, immunofluorescence, MLSMR starter and 10KST1 sets, primary screen (AID 487).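 As to inhibition: signal is fraction of cell area covered by stained E-selectin grains.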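 As to nuclei count: 100% = median nuclei count of all wells on the same plate.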 To be noted: HUVEC TNFalpha-induced E-selectin immunofluorescence imaging, at 2 µM; inhibition: stronger effect = higher value; nuclei count: measured here: cell number, toxicity.
What is called inhibition is the relative decrease from the control value, in per cent. On to `Cc1cc(=O)oc2c(CN3CCN(C)CC3)c(O)c(Cl)cc12`, for which the inhibition was -17.2% (inactive) and the nuclei count amounted to 105%.

Consider `C1CNCCNCCNCCN1`, for which the nuclei count was 105% and the inhibition is -31.7% (inactive).

For the molecule `CC(C(=O)O)c1ccc(-c2ccccc2)c(F)c1` (configuration not stated), the inhibition was -48.5% (inactive) and the nuclei count is 113%.

On to `Cc1c(C)c2cc(Cl)c(O)c(CN3CCCCC3)c2oc1=O`, for which the inhibition is -14.6% (inactive) and the nuclei count came to 124%.

With `Cc1oc2nc(SCCCC(=O)NCCCO)nc(N)c2c1C`, the nuclei count worked out at 116% and the inhibition was -109% (inactive).

For `CCN(CC)CCNC(=O)c1ccc(NC(C)=O)cc1`, the inhibition is 15.6% (inactive) and the nuclei count amounted to 104%.

`CCCC(=O)N1c2ccccc2NC2=C(C(=O)CCC2)C1c1ccc(F)cc1` (configuration not stated): the inhibition is -94.4% (inactive) and the nuclei count is 123%.

Turning to `COC(=O)CC1SC(=O)NC1=O` (configuration not stated), the nuclei count came out at 124% and the inhibition is -98.9% (inactive).

Turning to `Cc1cc(OCC(=O)Nc2ccc3oc(-c4ccncc4)nc3c2)ccc1Cl`, the inhibition was -81.7% (inactive) and the nuclei count is 122%.

As to `CCn1cc(C(=O)O)c(=O)c2cc(F)c(N3CCNCC3)nc21`, the inhibition was -53.3% (inactive) and the nuclei count turned out to be 92.8%.

`COc1ccc(C(=O)Cn2c(N3CCCCC3)nc3c2c(=O)n(C)c(=O)n3C)cc1OC`: the inhibition is -58.1% (inactive) and the nuclei count worked out at 115%.

Regarding `C=CCn1c(=S)[nH]c2nc3c(cc2c1=O)COC(C)(C)C3`, the inhibition is -9.4% (inactive) and the nuclei count amounted to 134%.

As to `Cc1cccc(N(CC(O)CN(C)C)S(=O)(=O)c2ccccc2)c1` (configuration not stated), the inhibition is -9.3% (inactive) and the nuclei count amounted to 177%.

As for `c1ccc(-c2nnc(OCCN3CCOCC3)c3ccccc23)cc1`, the nuclei count amounted to 126% and the inhibition is -85.3% (inactive).

As to `C[C@@H]1CCC[C@H](C)N1NC(=O)c1ccc(Cl)c(S(N)(=O)=O)c1`, the nuclei count was 111% and the inhibition was -55.3% (inactive).

As to `CCN(CC)CCN1C(=O)C(O)=C(C(=O)c2ccco2)C1c1ccccn1` (configuration not stated), the inhibition is -87.6% (inactive) and the nuclei count was 123%.

In the case of `CCC1CCCCN1c1nc(-c2ccncc2)nc2ccccc12` (configuration not stated), the inhibition was 12.1% (inactive) and the nuclei count was determined as 126%.

On to `CN1c2ccccc2-c2nc3ccccc3n2C1c1ccco1` (configuration not stated), for which the inhibition was 1.9% (inactive) and the nuclei count turned out to be 99.5%.

A further experiment can be described thus: Primary imaging screen for DUSP6 inhibitors that restore phospho-Erk in transfected HeLa cells, chemical complementation (AID 609). The settings on record: HeLa MKP-3 transfected, phospho-Erk imaging KS statistic; measured here: cell density z-score; at 10 µM; cells stimulated with TPA for 15 min.
As to `Cc1cc(=O)oc2c(CN3CCN(C)CC3)c(O)c(Cl)cc12`, the z-score was -0.81.

With `C1CNCCNCCNCCN1`, the z-score was -1.12.

For the molecule `CC(C(=O)O)c1ccc(-c2ccccc2)c(F)c1` (configuration not stated), the z-score stood at 2.7.

For `Cc1c(C)c2cc(Cl)c(O)c(CN3CCCCC3)c2oc1=O`, the z-score is 0.378.

In turn, `Cc1oc2nc(SCCCC(=O)NCCCO)nc(N)c2c1C` displayed a z-score of 0.495.

Consider `CCN(CC)CCNC(=O)c1ccc(NC(C)=O)cc1`, for which the z-score is -0.982.

`COC(=O)CC1SC(=O)NC1=O` (configuration not stated): the z-score is -1.23.

In turn, `Cc1cc(OCC(=O)Nc2ccc3oc(-c4ccncc4)nc3c2)ccc1Cl` came in with a z-score of 0.451.

Molecule `CCn1cc(C(=O)O)c(=O)c2cc(F)c(N3CCNCC3)nc21` returned a z-score of 1.02.

Regarding `COc1ccc(C(=O)Cn2c(N3CCCCC3)nc3c2c(=O)n(C)c(=O)n3C)cc1OC`, the z-score was -0.186.

For `C=CCn1c(=S)[nH]c2nc3c(cc2c1=O)COC(C)(C)C3`, the z-score turned out to be 1.01.

In turn, `Cc1cccc(N(CC(O)CN(C)C)S(=O)(=O)c2ccccc2)c1` (configuration not stated) displayed a z-score of 0.811.

The molecule `c1ccc(-c2nnc(OCCN3CCOCC3)c3ccccc23)cc1` showed a z-score of 0.666.

For `C[C@@H]1CCC[C@H](C)N1NC(=O)c1ccc(Cl)c(S(N)(=O)=O)c1`, the z-score is -0.0459.

`CCN(CC)CCN1C(=O)C(O)=C(C(=O)c2ccco2)C1c1ccccn1` (configuration not stated) showed a z-score of 0.101.

`CCC1CCCCN1c1nc(-c2ccncc2)nc2ccccc12` (configuration not stated) had a z-score of 1.04.

In turn, `CN1c2ccccc2-c2nc3ccccc3n2C1c1ccco1` (configuration not stated) returned a z-score of 0.728.

The same experiment, now with this note: HeLa MKP-3 transfected, phospho-Erk imaging KS statistic; measured here: nuclear c-Myc green intensity z-score; at 10 µM; cells stimulated with TPA for 15 min.
On to `Cc1cc(=O)oc2c(CN3CCN(C)CC3)c(O)c(Cl)cc12`, for which the z-score is -0.0591.

With `C1CNCCNCCNCCN1`, the z-score is -0.574.

For the molecule `CC(C(=O)O)c1ccc(-c2ccccc2)c(F)c1` (configuration not stated), the z-score was -2.89.

Take `Cc1c(C)c2cc(Cl)c(O)c(CN3CCCCC3)c2oc1=O`: the z-score was -1.22.

Turning to `Cc1oc2nc(SCCCC(=O)NCCCO)nc(N)c2c1C`, the z-score was found to be 0.376.

In the case of `CCN(CC)CCNC(=O)c1ccc(NC(C)=O)cc1`, the z-score came to 0.436.

On to `COC(=O)CC1SC(=O)NC1=O` (configuration not stated), for which the z-score is -0.523.

Take `Cc1cc(OCC(=O)Nc2ccc3oc(-c4ccncc4)nc3c2)ccc1Cl`: the z-score is -0.406.

`CCn1cc(C(=O)O)c(=O)c2cc(F)c(N3CCNCC3)nc21`: the z-score is -0.267.

The molecule `COc1ccc(C(=O)Cn2c(N3CCCCC3)nc3c2c(=O)n(C)c(=O)n3C)cc1OC` came in with a z-score of 0.344.

The molecule `C=CCn1c(=S)[nH]c2nc3c(cc2c1=O)COC(C)(C)C3` showed a z-score of 0.551.

For `Cc1cccc(N(CC(O)CN(C)C)S(=O)(=O)c2ccccc2)c1` (configuration not stated), the z-score stood at 0.15.

With `c1ccc(-c2nnc(OCCN3CCOCC3)c3ccccc23)cc1`, the z-score came out at 0.289.

Take `C[C@@H]1CCC[C@H](C)N1NC(=O)c1ccc(Cl)c(S(N)(=O)=O)c1`: the z-score was -0.463.

For the molecule `CCN(CC)CCN1C(=O)C(O)=C(C(=O)c2ccco2)C1c1ccccn1` (configuration not stated), the z-score is -1.41.

With `CCC1CCCCN1c1nc(-c2ccncc2)nc2ccccc12` (configuration not stated), the z-score was -0.92.

The molecule `CN1c2ccccc2-c2nc3ccccc3n2C1c1ccco1` (configuration not stated) returned a z-score of 0.674.

Still in this experiment, the particulars now being: HeLa MKP-3 transfected, phospho-Erk imaging KS statistic; measured here: nuclear pErk red intensity z-score; at 10 µM; stronger effect = higher value; cells stimulated with TPA for 15 min.
With `Cc1cc(=O)oc2c(CN3CCN(C)CC3)c(O)c(Cl)cc12`, the z-score is -0.654.

As to `C1CNCCNCCNCCN1`, the z-score was found to be 0.0503.

On to `CC(C(=O)O)c1ccc(-c2ccccc2)c(F)c1` (configuration not stated), for which the z-score stood at 0.18.

As to `Cc1c(C)c2cc(Cl)c(O)c(CN3CCCCC3)c2oc1=O`, the z-score was -0.936.

On to `Cc1oc2nc(SCCCC(=O)NCCCO)nc(N)c2c1C`, for which the z-score was -1.33.

Take `CCN(CC)CCNC(=O)c1ccc(NC(C)=O)cc1`: the z-score worked out at 0.661.

As to `COC(=O)CC1SC(=O)NC1=O` (configuration not stated), the z-score came to 0.399.

As for `Cc1cc(OCC(=O)Nc2ccc3oc(-c4ccncc4)nc3c2)ccc1Cl`, the z-score was -0.15.

As to `CCn1cc(C(=O)O)c(=O)c2cc(F)c(N3CCNCC3)nc21`, the z-score is -1.93.

`COc1ccc(C(=O)Cn2c(N3CCCCC3)nc3c2c(=O)n(C)c(=O)n3C)cc1OC`: the z-score amounted to 0.238.

`C=CCn1c(=S)[nH]c2nc3c(cc2c1=O)COC(C)(C)C3`: the z-score is -1.17.

`Cc1cccc(N(CC(O)CN(C)C)S(=O)(=O)c2ccccc2)c1` (configuration not stated) came in with a z-score of 0.694.

Take `c1ccc(-c2nnc(OCCN3CCOCC3)c3ccccc23)cc1`: the z-score was determined as 1.89.

Take `C[C@@H]1CCC[C@H](C)N1NC(=O)c1ccc(Cl)c(S(N)(=O)=O)c1`: the z-score is -0.78.

Regarding `CCN(CC)CCN1C(=O)C(O)=C(C(=O)c2ccco2)C1c1ccccn1` (configuration not stated), the z-score was 0.388.

Turning to `CCC1CCCCN1c1nc(-c2ccncc2)nc2ccccc12` (configuration not stated), the z-score turned out to be 0.299.

For `CN1c2ccccc2-c2nc3ccccc3n2C1c1ccco1` (configuration not stated), the z-score is -0.101.
